Counter-ions that a name gives are not always drawn.

In the test the test system is thyroid hormone receptor (endogenous TRα and TRβ). Details: species or system GH3-TRE-Luc (rat pituitary); GH3-TRE-Luc luciferase reporter, antagonist mode against 1 nM T3, loss of signal, qHTS. The following applies: read-out: Average AC50 (uM) GH3-TRE-Antag, antagonist mode, 1 nM T3, no GH3 cytotoxicity hit.
Take `COc1ccc(N=[N+]([O-])c2ccc(OC)cc2)cc1` [4-Azoxyanisole]: the AC50 worked out at 30.2 µM.
The result for `COc1ccc2c(c1OC)CN1CCc3cc4c(cc3[C@@H]1C2)OCO4` [Canadine] reads above 20 µM.
The result for `CC1(C)S[C@@H]2[C@H](NC(=O)[C@H](N)c3ccccc3)C(=O)N2[C@H]1C(=O)OC1OC(=O)c2ccccc21` (some centres unmarked) [Talampicillin hydrochloride] reads above 20 µM.
Under `O=C(Nc1ccc(/C=C/c2ccc(NC(=O)c3cc(S(=O)(=O)O)c4cccnc4c3O)cc2S(=O)(=O)O)c(S(=O)(=O)O)c1)c1cc(S(=O)(=O)O)c2cccnc2c1O` [Ubistatin A] stands 27.4 µM; under `CCCCOC(=O)CC(CC(=O)OCCCC)(OC(C)=O)C(=O)OCCCC` [Acetyl tributyl citrate], 35.1 µM; under `C=CCCCCCCCCC(=O)O` [10-Undecenoic acid], 43.6 µM.
In the case of `CC(C(=O)O)c1ccc(C2CCCCC2)c2ccccc12` (centres unmarked) [Quadrisol], the concentration at half-maximal activity (AC50) is 35.8 µM.
Consider `CSc1ccc(/C=C2/C(C)=C(CC(=O)O)c3cc(F)ccc32)cc1` [Sulindac sulfide], for which the AC50 turned out to be 24 µM.
Take `CCCCNc1ccc(C(=O)OCCN(C)C)cc1` [Tetracaine hydrochloride]: the concentration at half-maximal activity (AC50) was determined as 11.2 µM.
Turning to `CCCc1nc2c(C)cc(-c3nc4ccccc4n3C)cc2n1Cc1ccc(-c2ccccc2C(=O)O)cc1` [Telmisartan], the AC50 was 31.6 µM.
Consider `OC(CCCN1CCCCC1)(c1ccccc1)c1ccccc1` [Diphenidol], for which the AC50 was determined as 19 µM.
Under `O=[N+]([O-])c1c(Cl)c(Cl)c(Cl)c(Cl)c1Cl` [Pentachloronitrobenzene] stands above 90 µM; under `CC(=O)C(Cl)C(=O)N(C)C` (centres unmarked) [2-Chloro-N,N-dimethyl-3-oxobutanamide], 90.4 µM; under `O=C(Nc1ccccc1-c1ccc(Cl)cc1)c1cccnc1Cl` [Boscalid], above 100 µM.
Under `O=C(C[C@H]1NCCC[C@@H]1O)Cn1cnc2cc(Br)c(Cl)cc2c1=O` (racemic) [Halofuginone hydrochloride] stands 46.9 µM; under `OC[C@H](Cc1cccc(O)c1)[C@H](CO)Cc1cccc(O)c1` [(-)-Enterodiol], above 90 µM.
The result for `CCCCCCCCCCCC(=O)OCC(O)CO` (centres unmarked) [1-Monolaurin] reads 47.2 µM; that for `CCC(C)(CC)c1cc(NC(=O)c2c(OC)cccc2OC)on1` [Isoxaben], above 90 µM.
For `CC(C)CCC[C@@H](C)[C@H]1CC(=O)C2=C3CC[C@H]4C[C@@H](O)CC[C@]4(C)[C@H]3CC[C@@]21C` [Colestolone], the half-maximal activity concentration (AC50) stood at 7.21 µM.
The result for `CNC(=S)NC` [N,N'-Dimethylthiourea] reads 72 µM; that for `CNC(=O)c1ccccc1Sc1ccc2c(/C=C/c3ccccn3)n[nH]c2c1` [Axitinib], 0.777 µM; that for `C=C(C)CN(CC)c1c([N+](=O)[O-])cc(C(F)(F)F)cc1[N+](=O)[O-]` [Ethalfluralin], above 90 µM.
Under `CCOC(=O)n1ccn(C)c1=S` [Carbimazole] stands above 20 µM.
Under `Cc1cc(O)c2c(c1)C(=O)c1cccc(O)c1C2=O` [Chrysophanic acid] stands 40.7 µM; under `CC(CN1CC(=O)NC(=O)C1)N1CC(=O)NC(=O)C1` (centres unmarked) [ICRF-159], 33.9 µM.
`CNC(=O)Nc1ccc(Cl)c(Cl)c1` [N-(3,4-Dichlorophenyl)-N'-methylurea]: the AC50 worked out at 48.2 µM.
The result for `Cc1cc(C(C)(C)C)c(O)c(C)c1Cn1c(=O)n(Cc2c(C)cc(C(C)(C)C)c(O)c2C)c(=O)n(Cc2c(C)cc(C(C)(C)C)c(O)c2C)c1=O` [Cyanox CY 1790] reads 66.5 µM; that for `Cn1cnc([N+](=O)[O-])c1Sc1ncnc2[nH]cnc12` [Azathioprine], above 50 µM.
Under `CC(=O)Oc1ccc(C2(c3ccc(OC(C)=O)cc3)Oc3ccccc3NC2=O)cc1` [Bisoxatin acetate] stands 3.76 µM; under `COC(=O)C(C)N(C(=O)Cc1ccccc1)c1c(C)cccc1C` (centres unmarked) [Benalaxyl], above 90 µM.
Under `N=c1c[n+](N2CCOCC2)[n-]o1` [3-Morpholinosydnonimine hydrochloride] stands 52.1 µM; under `c1cc2c(c(NC3=NCCN3)c1)CCCC2` [Tramazoline tosylate], 37.5 µM.
For the compound `C#CCC(Cc1cnc2nc(N)nc(N)c2n1)c1ccc(C(=O)N[C@@H](CCC(=O)O)C(=O)O)cc1` (some centres unmarked) [Pralatrexate], the AC50 amounted to 0.687 µM.
Turning to `Brc1cc(Oc2cc(Br)c(Br)c(Br)c2Br)c(Br)c(Br)c1Br` [Octabromodiphenyl ether], the AC50 amounted to 10.5 µM.
In the case of `O=C(O)C1=NN(c2ccc(S(=O)(=O)O)cc2)C(=O)C1N=Nc1ccc(S(=O)(=O)O)cc1` (centres unmarked) [FD&C Yellow 5], the AC50 is 6.01e-06 µM.
Under `CC(C)Oc1ccc2c(=O)c(-c3ccccc3)coc2c1` [Ipriflavone] stands 25 µM; under `Cc1ccc(/C(=C\CN2CCCC2)c2ccccn2)cc1` [Triprolidine], 21.5 µM.
On to `CCOC(=O)NCCOc1ccc(Oc2ccccc2)cc1` [Fenoxycarb], for which the AC50 stood at 75.9 µM.
